# Test results: PubChem BioAssay (NCATS)
# Records with an inconclusive call do not appear. A call without a number means that no potency is given here. Activity calls are given as the source filed them. Calls follow the shape of the dose curve; as a rule, active = well fitted cell-killing curve with a large enough effect; inconclusive = small, poorly fitted or top-dose-only effect; inactive = flat fitted curve, though single readings scatter.
# Test: Quantitative highthroughput screen to assess conditional lethalithy of NOMO1 cells grown in RPMI1640 with untreated serum (RPMI+s) (AID 1963876); also: nearly all actives have a fitted effect of over 35% in size
# Conditions: NOMO1 AML cells in RPMI+serum, CellTiter-Glo viability, 48 h; series mostly up to 45.8 µM
# Description: Assay Provider: Jason Cantor Ph.D.
# Department of Biochemistry
# University of Wisconsin-Madison, Madison, WI, USA
# Chemical screening studies have identified drug sensitivities across hundreds of cancer cell lines but most putative therapeutics fail to translate. Discovery and development of drug candidates in models that more accurately reflect nutrient levels in human blood is a major challenge. Here we performed high-throughput screens in conventional versus Human Plasma-Like Medium (HPLM) to identify compounds that were "missed" when screening using the artificial culture condition. Sets of conditional anticancer compounds spanned phases of clinical development and included non-oncology drugs were assessed. […] We also traced conditional phenotypes for several chemotherapeutics to availability of HPLM-specific metabolites and confirmed others for compounds whose reported targets are encoded by nonessential genes. Our findings establish generalizable strategies for exploiting conditional lethality in HPLM to reveal therapeutic candidates and mechanisms of action in cancer cells.
# Described herein are the results of each viability screens against three cell lines: NOMO1 (an acute myeloid leukemia cell line); P12-Ichikawa (a T-cell acute lymphoblastic leukemia); and SEM (a B-cell ALL). Each assay was screened using 3 different cell culture media: homemade human plasma-Like medium with 10% dialyzed fetal bovine serum (HPLM+ds); RPMI1640 with 10% untreated FBS and 5mM glucose (RPMI+s); and RPMI1640 with 10% dialyzed fetal bovine serum and 5 mM glucose (RPMI+ds).
# PROTOCOL TABLE (as described by Inglese J, Shamu CE and Guy RK. 2007)
# SEQUENCE No. (e.g., 1, 2, 3, etc.); […] (e.g., Cells, Incubation, Reagent, etc.); VALUE and DESCRIPTION.
# 1; Cells; 5 uL; white, solid bottom 1536-well Greiner assay plate.
# 2; Compounds; 23 nL; Kalypsis pin tool (Wako USA) equipped with a 1536-well pin head to transfer to the assay plates.
# 3; Incubation; 48 hours; 37C incubation.
# 4; Reagent; 3 uL; CellTiter Glo (Promega).
# 5; Incubation; 5 min, room temperature
# 6; Detection; Luminescence, Viewlux PerkinElmer.
# NOTES (numbers refer to Sequence numbers above)
# 1. Briefly, 5 ul of cell reagent was dispensed using a Multidrop Combi Dispenser. The NOMO1 and SEM cells were plated at 500 cells/well and the P12-Ichikawa line at 1000 cells/well.
# 2. After seeding the cells, 23 nL of MIPE 4.1 library compounds (in DMSO) were added to each plate using a Kalypsys 1536 Pintool dispenser. Bortezomib at final concentration of […] and DMSO were added to each plate as positive and negative controls respectively. For each screen, MIPE 4.1 compounds were added over an eleven-point concentration range […] in 3-fold dilutions.
# 3. Each plate was covered with a stainless steel gasketed lid to prevent evaporation and incubated for 48 hour at 37C, 95% relative humidity, and 5% CO2.
# 4-5. Three microliter CellTilter-GloTM luminescent substrate mix (Promega) reagent was added to the assay plate and incubated at room temperature for 5 min.
# 6. The luminescence signal was measured using a ViewLux (PerkinElmer) multiplate reader with a 2 second exposure time per plate. Data for each compound were normalized as percent viability such that measurements for DMSO and the empty well controls in each plate were defined as 100% and 0%, respectively.
# Potency is read from the fitted curve at half-maximal effect.
row,Structure (SMILES),Potency
1,C[C@]12COC(=O)C[C@@H]1CC[C@@H]1[C@H]2CC[C@@]2(C)[C@H]1CC[C@]2(C)O,inactive
2,C[C@]12CC[C@H](O)CC1=CC[C@H]1[C@H]3CCC(=O)[C@@]3(C)CC[C@@H]12,inactive
3,C[C@H]([C@H](O)CCC(C)(C)O)[C@H]1CC[C@@]2(O)C3=CC(=O)[C@@H]4C[C@@H](O)[C@@H](O)C[C@]4(C)[C@@H]3CC[C@]12C,inactive
4,C[C@@H]1O[C@@H](O[C@@H]2C=C3CC[C@@H]4[C@@H](CC[C@]5(C)[C@H](c6ccc(=O)oc6)CC[C@@]45O)[C@@]3(C)CC2)[C@H](O)[C@H](O)[C@H]1O,0.0662 µM (active)
5,CCN1C[C@]2(OC(=O)c3ccccc3NC(C)=O)CC[C@H](OC)[C@@]34[C@H]5CC6[C@@H](OC)C[C@](O)(C(C[C@@H]23)[C@@H]14)[C@@]5(O)[C@@H]6OC,inactive
6,COC1=CC(C)=C[C@@H](C)[C@@H](O)[C@@H](C)CC(C)=CC=C[C@H](OC)[C@H]([C@@H](C)[C@@H](O)[C@H](C)[C@@]2(O)C[C@@H](O)[C@H](C)[C@@H](C(C)C)O2)OC1=O,0.105 µM (active)
7,COC[C@H]1OC(=O)c2coc3c2[C@@]1(C)C1=C(C3=O)[C@@H]2CC[C@H](O)[C@@]2(C)C[C@@H]1OC(C)=O,inactive
8,O=C(NCC1CCOCC1)c1cnc(Nc2ccc(Cl)cc2Cl)nc1C(F)(F)F,inactive
9,CC[C@@]1(O)C(=O)OCc2c1cc1n(c2=O)Cc2cc3ccccc3nc2-1,0.0743 µM (active)
10,Cn1c(CCCC(=O)O)nc2cc(N(CCCl)CCCl)ccc21,inactive
11,CC(=O)O[C@@]12CO[C@H]1C[C@H](O)[C@@]1(C)C(=O)[C@H](O)C3=C(C)[C@@H](O)C[C@@](O)([C@@H](OC(=O)c4ccccc4)[C@@H]21)C3(C)C,14.8 µM (active)
12,CSCC[C@@H](NC(=O)[C@@H](Cc1ccccc1)NC(=O)CNC(=O)CNC(=O)[C@@H](N)Cc1ccc(O)cc1)C(=O)O,inactive
13,O=c1[nH]c2ccccc2n1CCCN1CCC(n2c(=O)[nH]c3cc(Cl)ccc32)CC1,inactive
14,NCC1(CC(=O)O)CCCCC1,inactive
15,C[C@](O)(CS(=O)(=O)c1ccc(F)cc1)C(=O)Nc1ccc(C#N)c(C(F)(F)F)c1,inactive
16,O=C1C=CC[C@@H]2[C@H]3CCCN4CCC[C@@H](CN12)[C@@H]34,inactive
17,CC[C@@H]1[C@@H](C)O[C@@](O)([C@@H](C)[C@H](O)[C@H](C)[C@H]2OC(=O)C=CC=C[C@@H](C)[C@@H]([C@@H](C)[C@@H](O)[C@H](C)[C@@]3(O)C[C@H](O[C@H]4C[C@H](O)[C@H](O)[C@H](C)O4)[C@H](CC)[C@@H](C)O3)OC(=O)C=CC=C[C@@H]2C)C[C@H]1O[C@H]1C[C@H](O)[C@H](O)[C@H](C)O1,2.96 µM (active)
18,C=C[C@@H]1CN2CCC1C[C@@H]2[C@@H](O)c1ccnc2ccccc12 (stereo not given in full),inactive
19,O=P1(NCCCl)OCCCN1CCCl (stereo not given),inactive
20,O=C(Oc1ccc([N+](=O)[O-])cc1)N1CCC(C(O)(c2ccc3c(c2)OCO3)c2ccc3c(c2)OCO3)CC1,inactive

row,Structure (SMILES),Potency
1,Cc1sc2c(c1C)C(c1ccc(Cl)cc1)=N[C@@H](CC(=O)OC(C)(C)C)c1nnc(C)n1-2,0.526 µM (active)
2,C[C@]12CCC(=O)C=C1CC[C@@H]1[C@H]3CC[C@](C)(O)[C@@]3(C)CC[C@@H]12,inactive
3,CC(=O)Nc1ccc(OC[C@](C)(O)C(=O)Nc2ccc([N+](=O)[O-])c(C(F)(F)F)c2)cc1,inactive
4,CN(C)[C@@H]1C(=O)C(C(N)=O)=C(O)[C@@]2(O)C(=O)C3=C(O)c4c(O)cccc4[C@@](C)(O)[C@H]3C[C@@H]12,inactive
5,Cc1ncc(OC[C@@]2(c3cccc(F)c3)C[C@H]2C(=O)Nc2ccc(F)cn2)c(C)n1,inactive
6,CN1CCN(C(=O)O[C@H]2c3nccnc3C(=O)N2c2ccc(Cl)cn2)CC1,inactive
7,C[C@@H]1C[C@@H]([C@H](O)CC2CC(=O)NC(=O)C2)C(=O)[C@@H](C)C1,1.66 µM (active)
8,CCC1(c2ccc(N)cc2)CCC(=O)NC1=O (stereo not given),inactive
9,Cc1c(C(=O)Nc2cccc(C(F)(F)F)c2)cc(-c2ccccc2)n1CCCN1CCOCC1,inactive
10,O=S(=O)(F)Cc1ccccc1,inactive
11,CC(C)(C)[C@]1(O)C[C@@H]2OC(=O)C[C@@]23C(=O)O[C@@H]2OC(=O)[C@H](O)C213 (stereo not given in full),inactive
12,CCCC[N+]1(C)[C@H]2CC(OC(=O)[C@H](CO)c3ccccc3)C[C@H]1[C@H]1O[C@H]12 (stereo not given in full),18.7 µM (active)
13,C[C@@]12OC(=O)[C@]1([C@@H](O)[C@@H]1C=CCCC1)NC(=O)[C@H]2CCCl,0.235 µM (active)
14,O=C(O)c1nn(Cc2ccc(Cl)cc2Cl)c2ccccc12,inactive
15,O=C(O)CNC(=O)c1c(O)c2ccccc2n(Cc2ccccc2)c1=O,inactive
16,CCOC(=O)c1cncn1[C@H](C)c1ccccc1,inactive
17,CNCC(O)c1ccc(O)cc1 (stereo not given),inactive
18,COC(=O)[C@@H](N)CCCN=C(N)N[N+](=O)[O-],inactive
19,CC(N[C@H]1C[C@H]1c1ccccc1)c1ccc2c(c1)OCCO2 (stereo not given in full),inactive
20,CC(=Cc1csc(C)n1)[C@@H]1C[C@H]2O[C@]2(C)CCC[C@H](C)[C@@H](O)[C@@H](C)C(=O)C(C)(C)[C@@H](O)CC(=O)O1,inactive
